# From PubChem BioAssay
# RORg inh – inhibitors of mouse ROR gamma transcriptional activity. P51450. Drosophila S2 Gal4-RORgamma UAS-luciferase reporter, 20 h. Potency, µM (titrated, usually from 53.6 µM), for inactives: at the highest dose activity change, negative = inhibition, hits mostly inhibitors. 5.4% of 310,000 active; further: nearly all actives have a fitted effect of over 60% in size
# Target sequence (P51450 whole entry, looked up, the tested form may be a part): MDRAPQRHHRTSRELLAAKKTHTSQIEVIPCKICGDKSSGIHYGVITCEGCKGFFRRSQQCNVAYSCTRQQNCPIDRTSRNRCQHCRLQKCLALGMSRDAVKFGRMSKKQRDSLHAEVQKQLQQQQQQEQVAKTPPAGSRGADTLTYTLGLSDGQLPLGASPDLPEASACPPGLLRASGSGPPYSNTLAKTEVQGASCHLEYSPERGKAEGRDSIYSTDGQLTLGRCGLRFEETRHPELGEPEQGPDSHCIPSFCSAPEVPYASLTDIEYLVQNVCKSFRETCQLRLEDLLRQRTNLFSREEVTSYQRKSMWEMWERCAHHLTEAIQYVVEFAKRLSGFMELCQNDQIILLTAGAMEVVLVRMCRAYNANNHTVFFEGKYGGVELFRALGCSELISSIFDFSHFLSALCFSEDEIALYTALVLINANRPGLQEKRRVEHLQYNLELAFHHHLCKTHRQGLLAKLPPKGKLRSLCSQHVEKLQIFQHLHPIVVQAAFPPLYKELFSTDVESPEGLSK
#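 Stably transfected Drosophila Schneider cells are the test system, with ROR gamma fused to Gal4 and luciferase under UAS control; luminescence is read after 20 hr of 700 uM copper sulfate induction at ambient temperature.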
# TDP1 cell noCPT – qHTS for Inhibitors of human tyrosyl-DNA phosphodiesterase 1 (TDP1): qHTS in cells in absence of CPT | Potency, µM (series often up to 46.2 µM), for the others: at the highest dose activity change, negative = growth inhibition, hits mostly inhibitors | DT40 Tdp1-/- hTDP1 cells, no CPT, ATP luminescence, 48 h | 15% of 420,000 active; further: nearly all actives have a fitted effect of over 55% in size
#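 Camptothecin absent (DMSO only). Human TDP1-complemented DT40 knockout cells, 400 cells/well, 37 °C for minimum 48 hr; ATP measured via CellTiter-Glo, 30 min dark incubation, luminescence.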
# ELG1 repair inh – inhibitors of ELG1-dependent DNA repair in HEK293T cells | 2.3% of 330,000 active | Potency, µM (highest dose often 46.1 µM), for the others: at the highest dose activity change, negative = inhibition, actives largely listed as inhibitors | HEK293T ELG1-luciferase reporter, luminescence, 16 h; DNA damage induced by 5-fluorouridine; further: nearly all actives have a fitted effect of over 55% in size
#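 Reporter activity after DNA damage by 5-fluorouridine is monitored. Compound-treated cells incubate 16 hr at 37 °C, then ONE-Glo is added for 30 min before luminescence reading.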
# VP16 counter – counter-screen for ROR gamma inhibitors: Gal4-VP16 reporter | Drosophila S2 Gal4-VP16 UAS-luciferase, luminescence, 20 h | Potency, µM (doses to about 53.6 µM), for the others: at the top dose activity, negative = inhibition, hits mostly inhibitors | 3.5% of 310,000 active | AID 2546;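 further: Gal4-VP16 expression switched on by copper sulfate through the metallothionein promoter; nearly all actives have a fitted effect of over 50% in size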
# ALOX12 inh – blocks human arachidonate 12S-lipoxygenase; P18054; purified 12hLO, xylenol orange hydroperoxide absorbance; Potency, µM (titrated, usually from 108 µM), for inactives: at the highest dose activity change, negative = inhibition, most hits filed as inhibitors; 1.1% of 580,000 active
#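 Hydroperoxide product was detected by ferrous iron/xylenol orange as the 573 to 405 nm absorbance ratio. Arachidonic acid at 40 uM (final) was turned over for 30 min at room temperature by 150 nM human 12hLO, pH 7.0 Hepes buffer, after 15 min compound preincubation.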
# DT40 TDP1 CPT – growth inhibition of DT40 Tdp1-/-;hTDP1 cells with camptothecin (screen for TDP1 inhibitors); chicken DT40 Tdp1-/-;hTDP1 cells + 20 nM CPT, ATP luminescence, 48 h; Potency, µM (titrated, usually from 46.2 µM), for the others: top-dose activity change, negative = growth inhibition, most hits filed as inhibitors; 12% of 420,000 active; AID 686979; further: nearly all actives have a fitted effect of over 55% in size
#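 Chicken DT40 Tdp1-/- cells complemented with human TDP1, 400 cells/well, exposed to compounds plus 20 nM camptothecin for at least 48 h at 37 C; viability read as ATP content by CellTiter-Glo luminescence.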
# Starred values were filed as active, the others as inactive; i = inactive; u = inconclusive; x = no result shown; [ ] = dose if it differs, or a comment. Compounds with a hit are over-represented: about 15% of the library has one in this group of screens. The call rests on the fitted dose curve; in most records, active means well fitted curve in the direction sought with a large enough effect; inconclusive means small, poorly fitted or top-dose-only effect, or another doubt; inactive means no such curve, though single readings can be large; an effect the other way counts as inactive or inconclusive. On the % scale 0 is the no-effect control and ±100 the full control effect; potency means the concentration at half of the fitted maximal effect.
SMILES,RORg inh,TDP1 cell noCPT,ELG1 repair inh,VP16 counter,ALOX12 inh,DT40 TDP1 CPT
CCCNC(=O)C1=CC(c2cccs2)=NS(=O)(=O)N1C,x,x,x,x,4%,x
Cc1ccc(NC(=O)CN(c2ccccc2F)S(=O)(=O)c2ccccc2)c(C)c1,x,x,x,x,14%,x
O=C(COC(=O)c1cccnc1SCC(=O)NCc1ccccc1)NCc1ccccc1,26%,u,-12%,0%,-2%,23µM*
Cc1cccc(N=Cc2[nH]c3ccc(Br)c(Cl)c3c2O)c1,-18%,u,u,u,u,26µM*
COc1cccc(OC)c1C(=O)Nc1ccc(CN2CCCCC2)cc1,3%,3%,-5%,-1%,4%,-14%
COc1ccc(C2CC2/C(=N/O)c2ccccc2)cc1 (centres undefined),22%,18µM*,u,-2%,-12%,23µM*
Cc1[nH]c2ccccc2c1C(c1ccncc1)N1CCN(c2ccccn2)CC1 (centres undefined),u,u,17%,1%,7%,u
O=C(Nc1ccccc1)Nc1nnc(Cc2ccccc2F)s1,17%,-9%,22%,2%,18%,6%
COc1ccc(NC(=O)C2CC(c3c(F)cccc3Cl)=NO2)cc1 (centres undefined),18%[1.91 µM],u,u,17%,0%,-17%
NC1=Nc2cccc3cccc1c23,u,16µM*,2%,-14%,-5%,u
CC(=O)Nc1ccc(NC(=O)c2ccc3nc[nH]c3c2)cc1,x,x,x,x,71%,x
Cc1nc(NC(=O)CN2CCOCC2)sc1-c1ccccc1,-2%,-15%,u,-21%,144%,-25%
O=C(Cc1cccs1)Nc1nc2c(s1)CCCC2,u,u,u,-1%,-11%,u
CCc1ccc(C(O)(CNCc2ccccc2)c2ccccc2)cc1 (centres undefined),-19%,21µM*,-7%,13µM*,-1%,23µM*
C=CCn1c(-c2cccn(Cc3cccc(Cl)c3)c2=O)n[nH]c1=S,13µM*,-6%,2%,u,u,1%
O=C(CC(c1ccccc1)c1ccco1)Nc1nccs1 (centres undefined),-10%,15µM*,2%,-13%,13%,26µM*
CCCc1cc(-n2ccnc2C)n2c(nc3ccccc32)c1C#N,x,-22%,x,x,-2%,u
O=C(Cc1csc(Nc2nc(=S)[nH]c3ccccc23)n1)NCc1ccccc1Cl,6%,4.6µM*,7%,-5%,-6%,21µM*
S=C(NCc1ccc(Cl)c(Cl)c1)Nc1ccc2c(c1)OCO2,11µM*,-25%,8%,u,-23%,1%
CCc1c(C#N)c(SCCC(=O)Nc2cccc(OC)c2)nc2c1C(=O)CC(C)(C)C2,-1%,16µM*,-15%,1%,0%,u
COc1ccc(-c2noc(C3CCCN(C(=O)c4ccccc4)C3)n2)cc1 (centres undefined),40%,u,-20%,-1%,12%,u
COC(=O)C1=CN(c2ccc(F)cc2)C(N)=C(C#N)C1c1ccccc1 (centres undefined),x,21µM*,x,x,45µM*,u
Fc1ccccc1NC(=S)N(CCN1CCCCCC1)Cc1cccs1,12%,0%,u,-3%[10 µM],46%,0%
COC(=O)c1cn[nH]c1NC(=S)Nc1ccccc1C,5.6µM*,-7%,u,u,u,-26%
COc1ccc(/C=N/NC(=S)N[C@H]2CC3CCC2C3)cc1 (some centres undefined),0.63µM*,u,7%,3.2µM*,10µM*,u
COc1ccc(Cl)cc1-c1cc(C(=O)NCc2cccc(C(F)(F)F)c2)[nH]n1,x,u,x,x,2%,7.3µM*
C#Cc1cccc(NC(=O)c2ccc(OCC=C)cc2)c1,x,x,x,x,-57%,x
